# Pf growth 96h = inhibits malaria parasite growth, 96 h; P. falciparum luciferase reporter growth, 96 h; Potency, µM (titrated, usually from 28.7 µM), inactives show top-dose activity change, negative = inhibition, actives largely listed as inhibitors; actives 6.9% (n = 320,000); further: on the % scale 0 is the no-effect control and ±100 the full control effect
#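 Compounds incubated with erythrocytes infected by luciferase-expressing P. falciparum (2% hematocrit, 0.05% parasitemia final) for 96 hours, 37 C in 5% CO2. Growth inhibition scored as decreased luciferase luminescence.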
# SARS PLpro yeast = blocks SARS-CoV papain-like protease in a yeast assay | S. cerevisiae expressing SARS-CoV PLpro, growth rescue | Potency, µM (doses to about 32.9 µM), inactives show at the highest dose activity, positive = growth rescue, actives largely listed as activators | actives 0.19% (n = 330,000); calls by dose curve; further: 0% is about no effect; nearly all actives have a fitted effect of over 55% in size
# HCV inhibitor = HCV inhibition; Huh7.5.1 HCVcc-Cre infection, luciferase reporter, 44 h; Potency, µM (doses to about 41.8 µM), without a hit: at the highest dose activity change, negative = inhibition, actives largely listed as inhibitors; actives 3.4% (n = 340,000); AID 651820; further: on the % scale 0 is the no-effect control and ±100 the full control effect
#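 After 44 h co-culture of compound, cells and HCVcc-Cre (~0.5 moi), substrate is added for 15 min at room temperature and luciferase measured over 15 sec. Cells were seeded at 1,000/well and pre-cultured 4 h.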
# NS1 function inh = influenza NS1 inhibition. Potency, µM (top dose mostly 46.1 µM), for inactives: top-dose activity, positive = more growth. actives 0.4% (n = 270,000); calls by dose curve; further: actives are rising curves; nearly all actives have a fitted effect of over 50% in size
#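 Recovery from NS1-induced slow growth read by OD600 in budding yeast switched to galactose assay medium (pH 6.0, -URA) at 1:100 dilution. Compound 23 nl per well; the matching strain lacking NS1 serves as control.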
# Pf growth 48h = P. falciparum growth inhibition at 48 hours (one generation); P. falciparum luciferase growth in erythrocytes, 48 h; Potency, µM (highest dose often 28.7 µM), without a hit: at the top dose activity change, negative = inhibition, hits mostly inhibitors; actives 5.9% (n = 310,000); further: on the % scale 0 is the no-effect control and ±100 the full control effect
#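 Growth was read as firefly luciferase luminescence after a 48 h, 37 C, 5% CO2 exposure of compounds to reporter-bearing P. falciparum cultures (0.1% parasitemia, 2% hematocrit final) in Albumax-supplemented RPMI 1640.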
# AMA1-RON2 inh = disrupts binding of P. falciparum AMA1 to RON2; AlphaScreen AMA1-biotinylated RON2 peptide binding; Potency, µM (titrated, usually from 58.2 µM), inactives show at the top dose activity change, negative = inhibition, most hits filed as inhibitors; actives 0.2% (n = 360,000);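 further: 0% = vehicle wells and -100% = peptide control; nearly all actives have a fitted effect of over 45% in size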
#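 AMA1 (3D7) with his tag at 25 nM final met compounds first, then biotinylated RON2 peptide at 25 nM; detection used donor plus acceptor beads, 10 µg/mL apiece, read by AlphaScreen after 30 min at room temperature.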
# * hit, by the source's call; ? = inconclusive; nt = no result shown; [ ] = remark or other dose. Most compounds without a hit are left out; they make up all but 12% or so of the library. Unless noted, the call rests on the fitted dose curve; in most records, active means well fitted curve in the direction sought with a large enough effect; inconclusive means small, poorly fitted or top-dose-only effect, or another doubt; inactive means no such curve, though single readings can be large; an effect the other way counts as inactive or inconclusive. Potency means the concentration at half of the fitted maximal effect.
SMILES,Pf growth 96h,SARS PLpro yeast,HCV inhibitor,NS1 function inh,Pf growth 48h,AMA1-RON2 inh
CCN(CC)CCN(Cc1cc2cccc(C)c2[nH]c1=O)C(=S)Nc1ccccc1,8%,1%,?,2%,12µM*,?
CCOc1ccc(CCNC(=O)C(C)n2nc(C)c3c(C)n(-c4ccccc4)nc3c2=O)cc1 (configuration not stated),13µM*,?,-29%,0%,?,1%
NC(=O)c1cc(N2C(=O)C=CC2=O)ccc1Cl,0%,-11%,nt,4%,2.3µM*,-2%
Cc1cc(C)c2nc3nc(C)c(C)cc3c(N)c2c1,?,-1%,-30%,-6%,4.1µM*,-16%
O=C(NC(=S)N1CCN(c2ccccn2)CC1)c1ccccc1,2%,-5%,10%,8%,13%,36%
COc1ccc(C(CNC(=O)COc2cccc(C)c2)N2CCCC2)cc1 (configuration not stated),13µM*,-3%,13%,nt,?,-7%
CCc1cc(Cl)c(OC)c(C(=O)NC[C@@H]2CCCN2CC)c1O,nt,nt,5µM*,nt,nt,5%
CCc1cc2c(=O)n3c(nc2s1)-c1[nH]c2ccc(OC)cc2c1CC3,2.9µM*,13%,10%,1%,62%,-8%
Cc1cc(NC(=O)CCC(=O)N(c2cccnc2)C(C(=O)NC2CCCC2)c2ccccc2)no1 (configuration not stated),29%,1%,1%,-6%,-20%,-8%
Cn1cc(CN2CCC(n3nccc3NC(=O)c3ccccc3Cl)CC2)c2ccccc21,?,-3%,-22%,3%,3.3µM*,-15%
COCCn1c(SCC(=O)Nc2cc(C)on2)nnc1C(C)C,-19%,-3%,12%,-10%,11%,-5%
Cc1noc(C(=O)Nc2cc(Cl)ccc2O)c1Cl,19%,-6%,?,-31%,5.2µM*,-9%
CCc1ccccc1N(C(=O)CCC(=O)Nc1cc(C)on1)C(C(=O)NC1CCCC1)c1ccco1 (configuration not stated),27%,-3%,?,-15%,9.3µM*,12%
Cc1nc2ccc(C(=O)NCCc3c[nH]c4ccccc34)cn2c1N(C)C(=O)CCc1ccccc1,nt,nt,nt,nt,nt,-19%
C[C@H]1CC[C@H]2C(=O)N3[C@H](c4cccc(N5CCCC5=O)c4)[C@@H](C)CC[C@H]3C(=O)N2[C@@H]1c1cccc(N2CCCC2=O)c1,?,-2%,-9%[8.37 µM],-19%,?,nt
O=C(NCCN1CCCCC1)c1cc(Cl)ccc1Cl,4.7µM*,1%,-4%,-5%,0%,4%
Cc1ccc(CCNC(=O)C(C)n2nc(C)c3c(C)n(-c4ccccc4)nc3c2=O)cc1 (configuration not stated),?,-8%,-13%,10%,-14%,-11%
COC(=O)c1ccc(OCC(O)CNCC(c2ccc(OC)cc2)N(C)C)c(OC)c1 (configuration not stated),17%,1%,?,0%,-9%,35%
Cc1cc(O)c2c3c(c(=O)oc2c1)CCC(C)C3 (configuration not stated),?,-7%,8.9µM*,-71%,?,8%
COc1ccc(CCNC(=O)CCC(=O)n2ncc3ccc(Cl)cc32)cc1OC,?,-1%,16%,-8%,30%,-3%
Cc1ccc(/C(O)=C2/C(=O)C(=O)N(c3ccccn3)C2c2cccc([N+](=O)[O-])c2)cc1 (configuration not stated),0%,-1%,10%,13%,24%,-4%
Cc1cc(/C=C2\C(=O)NC(=O)N(Cc3ccco3)C2=O)c(C)n1-c1ccc(C(=O)O)cc1,-2%,1%,18%,2%,13%,5%
CCOC(=O)N1CCN(C(=O)COc2ccc3c(c2)C(=O)CC(C)(C)O3)CC1,25%,-3%,14%,nt,?,0%
